{"source": "PubChem BioAssay AID449762", "about": "(Southern Research Specialized Biocontainment Screening …, 2010)", "note": "Screen size: about 330,000 compounds; about 1,900 (0.58%) were called active. Inconclusive results (about 4%) are left out. Cut-off read from the data, not from the text of the source: inconclusive = inhibition above about 70% without an active follow-up result; inactive = below that. Not all results are given here. Entries with a potency or affinity are not part of this list.", "data": [{"assay": "M. tuberculosis growth inhibition, HTS (AID 449762);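 note: bacterial growth assessed after seven days of incubation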", "settings": "M. tuberculosis H37Rv growth inhibition, 7H9 media; at 25 µM; stronger effect = higher value", "values": [{"compound": "Cc1csc(NC(=O)Nc2cccc(Cl)c2)n1", "inhibition": "-2.56% (inactive)"}, {"compound": "Fc1ccc(NC(=S)Nc2cccc(Cl)c2)cc1", "inhibition": "21.8% (inactive)"}, {"compound": "CSc1ncccc1C(=O)OCC(=O)N1CCc2ccccc21", "inhibition": "-3.03% (inactive)"}, {"compound": "O=C(OCC(=O)N1CCc2ccccc21)c1cccnc1Cl", "inhibition": "-2.8% (inactive)"}, {"compound": "CC1CCCC(NC(=O)COC(=O)COc2ccc(Br)cc2)C1C", "note": "(configuration not stated)", "inhibition": "10.5% (inactive)"}, {"compound": "C/C(=N\\NC(N)=S)C12CC3CC(CC(C3)C1)C2", "inhibition": "-3.2% (inactive)"}, {"compound": "C/C(CCC12CC3CC(CC(C3)C1)C2)=N\\NC(N)=S", "inhibition": "-13.2% (inactive)"}, {"compound": "COc1ccc(/C=C/C(=O)N(CC(C)C)C2CCS(=O)(=O)C2)cc1", "note": "(configuration not stated)", "inhibition": "3.62% (inactive)"}, {"compound": "O=C(NCC1CCCO1)C1CC(=O)N(C2CCCCCC2)C1", "note": "(configuration not stated)", "inhibition": "5.65% (inactive)"}, {"compound": "CCOC(=O)CSc1ncc(OC)c(Sc2ccc(Cl)cc2)n1", "inhibition": "0.98% (inactive)"}, {"compound": "CCOC(=O)C(C)Sc1ncc(OC)c(Sc2ccc(Cl)cc2)n1", "note": "(configuration not stated)", "inhibition": "2.61% (inactive)"}, {"compound": "COc1ccc(NC(=O)c2ccc(-n3cccn3)nc2)cc1", "inhibition": "-16.3% (inactive)"}, {"compound": "CCOc1ccc(NC(=O)c2ccc(OC)cc2)cc1", "inhibition": "-11.8% (inactive)"}, {"compound": "CC1Cc2ccccc2N1C(=O)CN(C)CC(=O)Nc1ccc(F)cc1", "note": "(configuration not stated)", "inhibition": "-2.83% (inactive)"}, {"compound": "CC(=O)c1cccc(N(C(=O)c2ccco2)C(C(=O)NC2CCCC2)c2ccccc2F)c1", "note": "(configuration not stated)", "inhibition": "3.81% (inactive)"}, {"compound": "CCCCn1c(N)c(N(CCC(C)C)C(=O)C2CCN(C(=O)c3ccccc3C)CC2)c(=O)[nH]c1=O", "inhibition": "-4.26% (inactive)"}, {"compound": "COc1cc(NC(=O)C2CCCN(S(=O)(=O)c3ccc4[nH]c(=O)ccc4c3)C2)cc(OC)c1", "note": "(configuration not stated)", "inhibition": "-0.31% (inactive)"}, {"compound": "NC(=O)c1cc([N+](=O)[O-])ccc1NCc1cccnc1", "inhibition": "-8.59% (inactive)"}, {"compound": "CCOC(=O)c1ccccc1C(=O)OCC", "inhibition": "7.16% (inactive)"}, {"compound": "Cc1ccc(NC2=C(N3CCCCC3)C(=O)c3ccccc3C2=O)cc1", "inhibition": "-7.72% (inactive)"}, {"compound": "O=C1C(Nc2ccccc2)=C(N2CCCCC2)C(=O)c2ccccc21", "inhibition": "30.1% (inactive)"}, {"compound": "Cc1ccc(CN(C(=O)c2ccco2)C2CCS(=O)(=O)C2)cc1", "note": "(configuration not stated)", "inhibition": "-3.45% (inactive)"}, {"compound": "CCCN1C(=O)C2(OCCO2)c2cc(Cl)ccc21", "inhibition": "3.45% (inactive)"}, {"compound": "COC(=O)c1ccccc1NC(=O)COC(=O)c1ccccc1N=Nc1ccc(N(C)C)cc1", "inhibition": "5.14% (inactive)"}, {"compound": "CN(C)c1ccc(N=Nc2ccccc2C(=O)OCC(=O)N2CCCCCC2)cc1", "inhibition": "11.9% (inactive)"}, {"compound": "Clc1ccc(-c2cn3c(n2)SCC3)cc1", "inhibition": "9.61% (inactive)"}, {"compound": "CCSc1ncc(/C=N/Nc2ccc(F)cc2)n1C", "inhibition": "-4.38% (inactive)"}, {"compound": "CCSc1ncc(/C=N/Nc2ccc([N+](=O)[O-])cc2)n1C", "inhibition": "-1.1% (inactive)"}, {"compound": "Cc1cc(C(=O)NNC(=O)c2cccc(C(F)(F)F)c2)no1", "inhibition": "-7.27% (inactive)"}, {"compound": "CCOc1ccc(C(=O)NC(C)(C)CC)cc1", "inhibition": "26.1% (inactive)"}, {"compound": "CCOc1ccc(C(=O)CCN2CCCCC2)cc1", "inhibition": "42.5% (inactive)"}, {"compound": "CCCOc1ccc(C(=O)CCN2CCCCC2)cc1", "inhibition": "23.5% (inactive)"}, {"compound": "Cc1ccc(-c2nc(S(=O)(=O)c3ccc(C)cc3)c(SCC(=O)NCC3CCCO3)o2)cc1", "note": "(configuration not stated)", "inhibition": "8.98% (inactive)"}, {"compound": "CC(=O)c1ccc(NC(=O)CCc2nc3sc4c(c3c(=O)[nH]2)CCCC4)cc1", "inhibition": "16.8% (inactive)"}, {"compound": "CC(C)OC(=O)c1ccc(NC(=O)c2cncc(Br)c2)cc1", "inhibition": "33% (inactive)"}, {"compound": "CCn1cc(Br)c(C(=O)Nc2ccc(OC)cc2)n1", "inhibition": "-0.58% (inactive)"}, {"compound": "COc1ccc(NC(=S)NC(=O)c2cncc(Br)c2)cc1", "inhibition": "-11.5% (inactive)"}, {"compound": "CCn1cc(Br)c(C(=O)NC(=S)Nc2ccc(C(=O)OC)cc2)n1", "inhibition": "9.85% (inactive)"}, {"compound": "CN1CCN(CCc2nc3cc(NC(=O)c4ccco4)ccc3n2C)CC1", "inhibition": "3.05% (inactive)"}, {"compound": "O=S(=O)(NCCc1cn2ccccc2n1)c1ccc(F)c(C(F)(F)F)c1", "inhibition": "-2.32% (inactive)"}, {"compound": "CCCOc1ccc(OCCn2nc(C(=O)O)c3ccccc3c2=O)cc1", "inhibition": "1.16% (inactive)"}, {"compound": "O=c1[nH]c(=O)n(Cc2ccc(Oc3ccccc3)cc2)cc1Br", "inhibition": "2.82% (inactive)"}, {"compound": "CCc1nnc(NC(=O)CN2CCN(c3ccccc3F)CC2)s1", "inhibition": "5.55% (inactive)"}, {"compound": "CC(C)C(=O)NNC(=O)CN1CCN(c2nc(-c3ccccc3)cs2)CC1", "inhibition": "-10.4% (inactive)"}, {"compound": "CC(=O)Nc1cccc(C(=O)N2CCN(Cc3ccccc3)CC2)c1", "inhibition": "-9.84% (inactive)"}, {"compound": "CC(=O)NC(CC(=O)c1ccc([N+](=O)[O-])cc1)C(Cl)(Cl)Cl", "note": "(configuration not stated)", "inhibition": "13.4% (inactive)"}, {"compound": "CC(C)CC(=O)NC(Nc1ccc([N+](=O)[O-])cc1)C(Cl)(Cl)Cl", "note": "(configuration not stated)", "inhibition": "4.27% (inactive)"}, {"compound": "COc1ccc(C(CC(=O)c2ccc(C)cc2)Nc2ccc([N+](=O)[O-])cc2)cc1", "note": "(configuration not stated)", "inhibition": "14.3% (inactive)"}, {"compound": "Cc1ccc(NCC(=O)c2ccc([N+](=O)[O-])cc2)cc1", "inhibition": "8.11% (inactive)"}, {"compound": "OC(COc1ccc(Br)cc1)Cn1ccnc1", "note": "(configuration not stated)", "inhibition": "-0.05% (inactive)"}, {"compound": "O=C(NN1CCOCC1)c1ccc(Cl)s1", "inhibition": "-0.84% (inactive)"}, {"compound": "O=C(COC(=O)C1CCC1)Nc1ncc(Cl)cc1Cl", "inhibition": "-10.9% (inactive)"}, {"compound": "COc1ccc(N2CCN(c3ccc(NC(=O)C4CCCCC4)cc3C#N)CC2)cc1", "inhibition": "7.01% (inactive)"}, {"compound": "Cc1cc(C)nc(Nc2ncn[nH]2)n1", "inhibition": "6.87% (inactive)"}, {"compound": "Clc1ccc(CNc2ccc(CNc3ncn[nH]3)cc2)cc1", "inhibition": "2.69% (inactive)"}, {"compound": "CC1C(=O)N2CCCc3cc(NC(=O)C(=O)NCCc4ccc(F)cc4)cc1c32", "note": "(configuration not stated)", "inhibition": "39.4% (inactive)"}, {"compound": "CC(C)c1nnc(NC(=O)CCC(=O)N2CCN(c3cccc(Cl)c3)CC2)s1", "inhibition": "25.5% (inactive)"}, {"compound": "CC(C)c1nnc(NC(=O)CCC(=O)N2CCN(c3ccc(F)cc3)CC2)s1", "inhibition": "6.66% (inactive)"}, {"compound": "Cc1[nH]ncc1N=Cc1ccc([N+](=O)[O-])cc1", "inhibition": "1.43% (inactive)"}, {"compound": "CCOc1ccc(C(=O)CCC(=O)NCC(=O)Nc2c(C)cccc2C)cc1", "inhibition": "3.97% (inactive)"}, {"compound": "O=C1CSC2(C(=O)N3CCCc4cccc2c43)N1c1cccc(C(F)(F)F)c1", "note": "(configuration not stated)", "inhibition": "-2.03% (inactive)"}, {"compound": "O=S(=O)(c1ccc(N2CC=C(c3ccccc3)CC2)nc1)N1CCCC1", "inhibition": "-10.8% (inactive)"}]}]}
